Screening data from PubChem.
This excerpt belongs to a sample that is enriched for hits.
DUX4 inh: DUX4-mediated transcription inhibition; 293T-iDUX4 ZSCAN4-Gaussia luciferase reporter, 24 h; hits give low values; 37,000 compounds, 0.8% hits; activity change, negative = inhibition, % (no concentration beside the values); AID 1224904;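 active = mean inhibition of at least 10% in the main channel, exceeding the control channel by a set limit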;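 note: 0% = median of neutral control wells and -100% = median of positive control wells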
Active calls of the source: *; ! = not confirmed by another sample.

SMILES | DUX4 inh
O=C(c1ccccc1)N1CC[C@H]2[C@H](CO)Nc3ccc(C#Cc4cccc(F)c4)cc3[C@H]21 | 1
C[C@H](CO)N1C[C@H](C)[C@@H](CN(C)Cc2cccc(C(F)(F)F)c2)OCc2ccccc2-c2ccccc2C1=O | -42*
O=C(C1CC1)N1C[C@@H]2[C@H](c3ccccc31)[C@H](CO)N2C(=O)c1ccccn1 | 0
O=C(C1CC1)N1CC2(C1)[C@@H](c1ccccc1)[C@@H](CO)N2CCC(F)(F)F | 6
C[C@H]1CN([C@@H](C)CO)C(=O)c2c(c3ccccc3n2C)-c2ccccc2CO[C@@H]1CN(C)Cc1ccc(C(F)(F)F)cc1 | -49*
C/C=C/c1ccc([C@@H]2[C@H]3CN(CCC(F)(F)F)CCCCN3[C@H]2CO)cc1 | 5
Cc1cccc(-c2ccc(C3[C@H]4CNC[C@@H]3N4Cc3cccc(F)c3)cc2)c1 (stereo partly drawn) | 8
COc1cccc(CN2CCCCN3[C@@H](CO)[C@@H](c4ccc(C#Cc5cccnc5)cc4)[C@@H]3C2)c1 | -36*
CN(C)C(=O)c1cccc(-c2ccc(C3[C@@H]4CN(Cc5cocn5)C[C@H]3N4)cc2)c1 (stereo partly drawn) | 10
O=C(c1cccc(F)c1)N1CCCCN2[C@H](CO)[C@@H](c3ccc(-c4ccccc4)cc3)[C@H]2C1 | 3
COc1ccccc1-c1ccc2n(c1=O)C[C@H]1[C@H](CO)[C@@H](C(=O)N[C@H](C)c3ccccc3)[C@@H]2N1C | -5
CCCNC(=O)N1CC2(CN(Cc3ccc(F)cc3)C2)c2c([nH]c3cc(OC)ccc23)[C@H]1CO | -7
O=C(Nc1ccccc1F)N1CCCCN2[C@H](C1)[C@H](c1ccc(/C=C/c3ccccc3)cc1)[C@@H]2CO | 3
O=C(N[C@H]1C=C[C@@H](CC(=O)N2CCc3ccccc3C2)O[C@@H]1CO)C1CCC1 | 3
CO[C@@H](CN(C)C(=O)Nc1ccc(C(F)(F)F)cc1)[C@H](C)CN(Cc1ccccc1Cl)[C@@H](C)CO | 1
Cc1ccccc1S(=O)(=O)N1CCCCN2[C@H](CO)[C@@H](c3ccc(-c4cccc(F)c4)cc3)[C@H]2C1 | -39*
COc1ccc(C#Cc2ccc([C@@H]3[C@@H](CO)N4CCCCN(Cc5ccccc5F)C[C@H]34)cc2)cc1 | -19*
c1ncc(-c2ccc(C3[C@@H]4CN(Cc5ccc6c(c5)OCO6)C[C@H]3N4)cc2)cn1 (stereo partly drawn) | -4
COc1ccccc1-c1ccc(C2[C@@H]3CN(Cc4nccs4)C[C@H]2N3)cc1 (stereo partly drawn) | -43*
N#Cc1ccc(-c2ccc(C3[C@@H]4CN(C(=O)c5ccncc5)C[C@H]3N4)cc2)cc1 (stereo partly drawn) | -6
OC[C@@H]1[C@H](c2ccc(-c3cccc(F)c3)cc2)[C@H]2CN(Cc3cncnc3)CCCCN12 | 6
C[C@@H]1CN([C@H](C)CO)C(=O)c2c(c3ccccc3n2C)-c2ccccc2CO[C@@H]1CN(C)C(=O)Nc1ccc(-c2ccccc2)cc1 | -1
N#Cc1ccc(-c2ccc([C@H]3[C@H]4CN(C(=O)Nc5ccc(F)cc5)CCCCN4[C@H]3CO)cc2)cc1 | 39
C[C@H]1CN([C@@H](C)CO)C(=O)c2ccccc2-c2ccccc2CO[C@@H]1CN(C)Cc1cccc(F)c1 | -3
O=C(Nc1ccc2c(c1)[C@H]1C[C@@H](CC(=O)N3CCOCC3)O[C@H](CO)[C@H]1O2)c1cccnc1 | 4
SMILES | DUX4 inh
C[C@H](CO)N1C[C@H](C)[C@@H](CN(C)Cc2ccc(C(=O)O)cc2)OCc2cn(nn2)CCCC1=O | -3
COc1ccc2c3c([nH]c2c1)[C@H](CO)N(Cc1nccs1)CC31CN(Cc2cccnc2)C1 | 10
CC=Cc1ccc2n(c1=O)C[C@@H]1[C@@H](CO)[C@H](C(=O)NCCC)[C@H]2N1C(=O)c1ccccc1F (mixture of isomers) | -6
O=C(C1CC1)N1CCCCN2[C@@H](CO)[C@H](c3ccc(-c4cccc(F)c4)cc3)[C@@H]2C1 | 0
C[C@@H]1CN([C@@H](C)CO)C(=O)c2cc(C3=CCCC3)cnc2O[C@H]1CN(C)C(=O)NC1CCCC1 | -5
COc1ccc(NC(=O)N2CCCCN3[C@H](CO)[C@@H](c4ccc(C#CCC(C)C)cc4)[C@@H]3C2)cc1 | -17*
CC=Cc1ccc2n(c1=O)C[C@H]1[C@H](CO)[C@@H](C(=O)N3CCN(C)CC3)N(Cc3ccccc3F)[C@@H]21 (mixture of isomers) | 0
CN1c2ccc(-c3cccc(F)c3)cc2[C@@H]2[C@@H](CCN2C(=O)C2CCOCC2)[C@@H]1CO | 8
CN(C)CC(=O)N[C@@H]1CC[C@H](CC(=O)NCCN2CCCCC2)O[C@@H]1CO | 3
C[C@H](CO)N1C[C@H](C)[C@H](CN(C)S(=O)(=O)c2cn(C)cn2)OCCCC[C@H](C)Oc2ccc(NC(=O)CCCN(C)C)cc2C1=O | 8
COc1ccc(C#Cc2ccc([C@@H]3[C@@H](CO)N4CCCCN(C)C[C@H]34)cc2)cc1 | -7
N#Cc1cccc(-c2ccc(C3[C@@H]4CN(Cc5ccccc5)C[C@H]3N4)cc2)c1 (stereo partly drawn) | -27*
CNC[C@@H]1Oc2ncc(C#CC3(O)CCCC3)cc2C(=O)N([C@H](C)CO)C[C@@H]1C | 1
CNC[C@H]1Oc2c(NC(=O)Nc3c(C)noc3C)cccc2C(=O)N([C@H](C)CO)C[C@@H]1C | -2
C[C@H]1CN([C@@H](C)CO)C(=O)c2c(c3ccccc3n2C)-c2ccccc2CO[C@H]1CN(C)Cc1ccc(-c2ccccc2)cc1 | -3
CN(C)C(=O)[C@H]1[C@H](CO)[C@H]2Cn3c(ccc(/C=C/c4ccccc4)c3=O)[C@H]2N1C(=O)c1cccnc1 | 2
O=C(C[C@H]1CC[C@@H]2[C@H](COC[C@H](O)CN2C(=O)c2ccccc2F)O1)N1CCOCC1 | 15
COCC#Cc1ccc([C@@H]2[C@@H](CO)N3CCCCN(Cc4cccnc4)C[C@H]23)cc1 | 9
O=C(C1CCC1)N1CC2(C1)[C@@H](c1ccccc1)[C@H](CO)N2C(=O)c1ccccn1 | 3
Cc1cccc(-c2ccc([C@H]3[C@@H](CO)N4CCCCN(CCC(F)(F)F)C[C@H]34)cc2)c1 | -39*
COc1ccccc1CN1C[C@@H]2N[C@H](C1)C2c1ccc(-c2ccncc2)cc1 (stereo partly drawn) | -14*!
Cc1cccc(-c2ccc([C@H]3[C@@H](CO)N4CCCCN(Cc5ccncc5)C[C@@H]34)cc2)c1 | 7
COCC(=O)N1[C@H](C#N)[C@H](c2ccccc2-c2ccc(C)cc2)[C@H]1CO | 8
O=C(c1ccc(F)cc1)N1CC[C@H]2[C@H](CO)Nc3ccc(C#Cc4ccccc4F)cc3[C@H]21 | 0
Cc1cccc(-c2ccc(C3[C@@H]4CN(C(=O)C5CCOCC5)C[C@H]3N4)cc2)c1 (stereo partly drawn) | 7
CN(C)CC#Cc1ccc([C@@H]2[C@H](CO)N3CCCCN(C(=O)Nc4cc(F)ccc4F)C[C@@H]23)cc1 | 20
CNC[C@@H]1Oc2cc(C#Cc3ccccc3OC)ccc2S(=O)(=O)N([C@@H](C)CO)C[C@H]1C | -3
CC(=O)N1CCCCN2[C@H](CO)[C@@H](c3ccc(C#Cc4ccccc4F)cc3)[C@H]2C1 | -7
CCCN1C[C@@H](C)[C@@H](OC)CN(C)C(=O)c2cc(NS(=O)(=O)c3ccccc3)ccc2OC[C@H]1C | 7
